Laboratory results as given in PubChem BioAssay (Tox21).
Results filed as inconclusive are left out. Where a call stands in place of a potency, no number is given. More than one record can exist for a structure, and the calls need not agree. The source made the active and inactive calls. Calls follow the shape of the full dose curve.

Tests used:
[1] = target: Acetylcholinesterase (Homo sapiens) (UniProt P22303); test: Acetylcholinesterase (AChE) small molecule antagonists: colormetric cell-based qHTS assay (AID 1347395); also: nearly all actives have a fitted effect of over 30% in size; also: potency is read from the fitted curve at half-maximal effect
How it was run: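 After overnight attachment at 37 C, SH-SY5Y cells get 30 min compound exposure; detection cocktail (acetylthiocholine, DTNB) then incubates 90 min at 37 C, and absorbance reflects AChE-generated thiocholine.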

[2] = target: Acetylcholinesterase (Homo sapiens) (UniProt P22303); test: Acetylcholinesterase (AChE) small molecule antagonists: enzyme-based qHTS assay (AID 1347397); details: Potency: AChE enzyme activity inhibition; outcome: AChE enzyme activity inhibition; also: nearly all actives have a fitted effect of over 55% in size
How it was run: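 Colorimetric DTNB read-out of thiocholine released from acetylthiocholine by recombinant human AChE (50 mU/mL as dispensed). Compounds were preincubated 30 min at RT before substrate/DTNB addition, with a 10 min RT reaction.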

[3] = target: Acetylcholinesterase (Homo sapiens) (UniProt P22303); test: Acetylcholinesterase (AChE) small molecule antagonists: fluorescence cell-based qHTS assay (AID 1347398); details: Potency: AChE activity; outcome: AChE activity; also: nearly all actives have a fitted effect of over 50% in size
How it was run: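 SH-SY5Y, 2,000 cells/well, attached overnight; cmpd 30 min 37 C; acetylthiocholine/Thiolite Green cocktail 40 min RT; fluorescence Ex/Em 490/520 nm.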

[4] = target: Acetylcholinesterase (Homo sapiens) (UniProt P22303); test: Acetylcholinesterase (AChE) small molecule antagonists: enzyme-based qHTS assay with human liver microsomes (AID 1347399); details: Potency: qHTS inhibition; outcome: qHTS inhibition; also: nearly all actives have a fitted effect of over 60% in size
How it was run: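 Recombinant human AChE (50 mU/mL in the enzyme mix) and human liver microsomes (0.25 mg/mL final) were preincubated with compound and NADPH (0.25 mg/mL final) for 30 min at 37 C. Acetylthiocholine/DTNB was then added; thiocholine was read colorimetrically after 10 min at room temperature.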

Chain of Acetylcholinesterase (Homo sapiens) (P22303 whole entry, looked up): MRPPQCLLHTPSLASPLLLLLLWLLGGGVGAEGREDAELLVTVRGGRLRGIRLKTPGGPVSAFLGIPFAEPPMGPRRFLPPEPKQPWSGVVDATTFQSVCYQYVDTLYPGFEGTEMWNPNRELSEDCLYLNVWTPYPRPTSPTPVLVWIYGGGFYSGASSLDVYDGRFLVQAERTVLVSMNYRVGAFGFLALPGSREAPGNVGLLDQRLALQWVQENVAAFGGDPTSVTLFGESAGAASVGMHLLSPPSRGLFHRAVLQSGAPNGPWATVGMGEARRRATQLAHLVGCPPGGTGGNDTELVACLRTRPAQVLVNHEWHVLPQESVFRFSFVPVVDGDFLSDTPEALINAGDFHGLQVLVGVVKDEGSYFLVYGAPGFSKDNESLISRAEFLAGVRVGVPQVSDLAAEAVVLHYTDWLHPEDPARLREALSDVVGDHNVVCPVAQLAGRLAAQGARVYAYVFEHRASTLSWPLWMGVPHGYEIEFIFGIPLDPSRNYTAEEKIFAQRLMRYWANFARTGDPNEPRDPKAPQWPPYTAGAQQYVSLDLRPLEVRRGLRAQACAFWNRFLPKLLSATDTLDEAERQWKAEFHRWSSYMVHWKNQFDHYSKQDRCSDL

Structure (SMILES)	Potency [1]	Potency [2]	Potency [3]	Potency [4]	activity, negative = inhibition [1]	activity change, negative = inhibition [2]	activity change, negative = inhibition [3]	activity change, negative = inhibition [4]
CCC(=O)OC(C)c1ccccc1 (stereo not given)	inactive	inactive	inactive	inactive	–	–	–	–
C=CCOC(=O)/C=C\C(=O)OCC=C	inactive	inactive	inactive	inactive	–	–	–	–
CCCCCCCCn1sc(Cl)c(Cl)c1=O	inactive	inactive	inactive	inactive	–	–	–	–
C1N2CN3CN1CN(C2)C3	inactive	inactive	inactive	inactive	–	–	–	–
COc1ccc(CN(CCN(C)C)c2ccccn2)cc1	inactive	inactive	inactive	inactive	–	–	–	–
CCCCOC(=O)CO	inactive	inactive	inactive	inactive	–	–	–	–
CC(C)(N)C#N	inactive	inactive	inactive	inactive	–	–	–	–
NC(=S)NC(N)=S	inactive	inactive	inactive	inactive	–	–	–	–
C[C@H]1[C@H]2CC[C@H]3[C@@H]4CC=C5C[C@@H](N(C)C)CC[C@]5(C)[C@H]4CC[C@]23CN1C	inactive	inactive	inactive	inactive	–	–	–	–
C1COC(NC(C2CC2)C2CC2)=N1	inactive	inactive	inactive	inactive	–	–	–	–
CCCCCCCC1CCCC1=O (stereo not given)	inactive	inactive	inactive	inactive	–	–	–	–
CCC(C(=O)OCCN1CCOC(c2ccccc2)C1C)c1ccccc1 (stereo not given)	inactive	inactive	inactive	inactive	–	–	–	–
CC(=O)N[C@@H](Cc1ccc(O)cc1)C(=O)O	inactive	inactive	inactive	inactive	–	–	–	–
CCCCCOC(=O)Nc1nc(=O)n([C@@H]2O[C@H](C)[C@@H](O)[C@H]2O)cc1F	inactive	inactive	inactive	inactive	–	–	–	–
CCOC(=O)Oc1ccc(CCNC(=O)[C@H](CCSC)NC(C)=O)cc1OC(=O)OCC	inactive	inactive	inactive	inactive	–	–	–	–
CCN(CCC#N)c1ccccc1	inactive	inactive	inactive	inactive	–	–	–	–
CCC(=O)OCCc1ccccc1	inactive	inactive	inactive	inactive	–	–	–	–
OCc1ccccc1	39.4 µM (active) and inactive	inactive	inactive	inactive	–	–	–	–
CC(=O)N(CC(O)CN(C(C)=O)c1c(I)c(C(=O)NCC(O)CO)c(I)c(C(=O)NCC(O)CO)c1I)c1c(I)c(C(=O)NCC(O)CO)c(I)c(C(=O)NCC(O)CO)c1I (stereo not given)	inactive	inactive	inactive	inactive	–	–	–	–
CNC1(C)C2CCC(C2)C1(C)C (stereo not given)	inactive	inactive	inactive	inactive	–	–	–	–

Structure (SMILES)	Potency [1]	Potency [2]	Potency [3]	Potency [4]	activity, negative = inhibition [1]	activity change, negative = inhibition [2]	activity change, negative = inhibition [3]	activity change, negative = inhibition [4]
CSc1cnc(C)cn1	inactive	inactive	inactive	inactive	–	–	–	–
C1CCSC1	inactive	inactive	inactive	inactive	–	–	–	–
Nc1nc(Cl)cc(Cl)n1	inactive	inactive	inactive	inactive	–	–	–	–
O=c1[nH]c2ccccc2n1CCCN1CCN(C(c2ccccc2)c2ccccc2)CC1	inactive	inactive	inactive	inactive	–	–	–	–
C=C1CC/C=C(\C)CC[C@@H]2[C@@H]1CC2(C)C	inactive	inactive	inactive	inactive	–	–	–	–
CC(=O)CCc1ccc(OC(C)=O)cc1	inactive	inactive	inactive	inactive	–	–	–	–
O=c1[nH]nc(-c2ccc([N+](=O)[O-])o2)o1	inactive	inactive	inactive	inactive	–	–	–	–
CS(=O)(=O)c1ccc(Cl)cc1	inactive	inactive	inactive	inactive	–	–	–	–
O=C(O)CCSSCCC(=O)O	inactive	inactive	inactive	inactive	–	–	–	–
Nc1nc2ccccc2[nH]1	inactive	inactive	inactive	inactive	–	–	–	–
C=CC(=O)OCCC(=O)O	82.3 µM (active) and inactive	inactive	inactive	inactive	–	–	–	–
O=C(COc1ccc(Cl)cc1)N1CCN(Cc2ccc3c(c2)OCO3)CC1	inactive	inactive	inactive	inactive	–	–	–	–
CCCCCSCCCCC	inactive	inactive	inactive	inactive	–	–	–	–
CS(=O)(=O)c1ccc([C@@H](O)[C@@H](CO)NC(=O)C(Cl)Cl)cc1	inactive	inactive	inactive	inactive	–	–	–	–
NS(=O)(=O)c1ccccc1OC(F)(F)F	inactive	inactive	inactive	inactive	–	–	–	–
Cc1cc(SC2=C(O)C[C@@](CCc3ccc(N)cc3)(C(C)C)OC2=O)c(C(C)(C)C)cc1CO	inactive	inactive	inactive	inactive	–	–	–	–
Cc1nc2ccccc2c(=O)o1	inactive	inactive	inactive	inactive	–	–	–	–
C1COCCN1	inactive	inactive	inactive	inactive	–	–	–	–
CCCCCCCO	inactive	inactive	inactive	inactive	–	–	–	–
CCN1CCN(c2cc(-c3ccc(F)cc3)c3c(n2)CCCCCC3)CC1	–	–	–	–	2.78% [at 23.6 µM] (inactive)	1.01% [at 23.6 µM] (inactive)	7.25% [at 23.8 µM] (inactive)	-1.12% [at 23.6 µM] (inactive)

Structure (SMILES)	Potency [1]	Potency [2]	Potency [3]	Potency [4]	activity, negative = inhibition [1]	activity change, negative = inhibition [2]	activity change, negative = inhibition [3]	activity change, negative = inhibition [4]
CCC(O)OC(O)CC (stereo not given)	inactive	inactive	inactive	inactive	–	–	–	–
C[C@]12CC[C@@H]3c4ccc(O)cc4CC[C@H]3[C@@H]1CC[C@@H]2O	inactive	inactive	inactive	inactive	–	–	–	–
CCCCC(CC)COC(=O)/C=C\C(=O)OCC(CC)CCCC (stereo not given)	inactive	inactive	inactive	inactive	–	–	–	–
C=CC(=O)OCCCCCCCCCC	inactive	inactive	inactive	inactive	–	–	–	–
CCOC(=O)[C@H](CCc1ccccc1)N[C@@H](C)C(=O)N(CC(=O)O)C1Cc2ccccc2C1	inactive	inactive	inactive	inactive	–	–	–	–
CCCCCCCCCOC(=O)CCCCC(=O)OCCCCCCC	inactive	inactive	inactive	inactive	–	–	–	–
CC(=O)Oc1ccc(C(=C2CCCCC2)c2ccc(OC(C)=O)cc2)cc1	inactive	inactive	inactive	inactive	–	–	–	–
COC(=O)c1ccccc1OC	inactive	inactive	inactive	inactive	–	–	–	–
NC(=O)c1ccccc1Cl	inactive	inactive	inactive	inactive	–	–	–	–
CC1(C)O[C@@H]2C[C@H]3[C@@H]4C[C@H](F)C5=CC(=O)C=C[C@]5(C)[C@@]4(F)[C@@H](O)C[C@]3(C)[C@]2(C(=O)CO)O1	inactive	inactive	inactive	inactive	–	–	–	–
CC(=O)OC(C)OC(C)=O	inactive	inactive	inactive	inactive	–	–	–	–
CCCCNC(=O)NS(=O)(=O)c1ccc(N)cc1	inactive	inactive	inactive	inactive	–	–	–	–
O=C1OC2(c3ccccc31)c1cc(Br)c(O)c(Br)c1Oc1c2cc(Br)c(O)c1Br	inactive	inactive	inactive	inactive	–	–	–	–
CCCCCCCCCCCCCCCCCC(=O)OCC(O)CO (stereo not given)	inactive	inactive	inactive	inactive	–	–	–	–
O=C(O)CP(=O)(O)O	inactive	inactive	inactive	inactive	–	–	–	–
CC(=O)c1ccccc1	inactive	inactive	inactive	inactive	–	–	–	–
CC(C)=CC(C)(C)C	inactive	inactive	inactive	inactive	–	–	–	–
C=Cc1ccccc1C=C	inactive	inactive	inactive	inactive	–	–	–	–
N#Cc1ccc(CC(=O)c2cccc(C(F)(F)F)c2)cc1	inactive	inactive	inactive	inactive	–	–	–	–
CCCCCCCCCCC	inactive	inactive	inactive	inactive	–	–	–	–
